15 compounds from PubChem BioAssay (EPA / NIEHS) can be followed below.

Where “and” joins values, the source holds several entries; their conditions need not be identical. Equal entries are not always repeated. Calls of active or inactive are those of the source. The calls were made as follows: active = hit-call score of the fitted dose curve at least 0.9, where 1 is the maximum; inactive = score below 0.9.

The nature of this experiment: CCTE_Shafer_MEA_dev_correlation_coefficient_mean: CCTE's Neural Network Formation Assay for Mean Correlation Coefficient, Shafer Lab (AID 2284093).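 As to AC50: well mean pairwise spike train correlation integrated as AUC over recording days 5 to 12; potency fitted for loss of correlation relative to DMSO vehicle wells.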 Summed up:
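Spontaneous activity recorded on days 5, 7, 9 and 12 post-plating; pairwise spike correlations are averaged across active electrodes and collapsed to an area-under-curve. Rat cortical cultures are dosed from plating through 12 days, with compound renewed at media changes.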
In the case of `CSC(=O)c1cccc2nnsc12`, the compound was classed as inactive.
Consider `Oc1ccc(C(c2ccc(O)cc2)C(Cl)(Cl)Cl)cc1`, for which the call was inactive.
Take `S=C(S)NCCNC(=S)S.[Mn+2].[S-]C([S-])=NCCN=C([S-])[S-].[Zn+2]`: the outcome was inactive.
With `S=C([S-])NCCNC(=S)[S-].[Mn+2]`, the compound was called inactive.
`CCCN(CCC)C(=O)SCC`: the outcome was inactive.
For `CC1(C)C(C=C(Cl)Cl)C1C(=O)OCc1cccc(Oc2ccccc2)c1` (stereo not given), the AC50 was 15 µM (active) and 5.33 µM (active).
Take `CCCCC(CC)CN1C(=O)C2C3C=CC(C3)C2C1=O` (stereo not given): the result was inactive.
For the compound `O=C(O)c1ccccc1`, the call was inactive.
As to `COCCO`, the outcome was inactive.
In the case of `Cc1nn(C)c(Oc2ccccc2)c1C=NOCc1ccc(C(=O)OC(C)(C)C)cc1`, the AC50 is 2.29 nM (active).
In the case of `C#CCOC(=O)[C@@H](C)Oc1ccc(Oc2ncc(Cl)cc2F)cc1`, the result was inactive.
The same measure, in the same setting: under `CCN(CC)C(=O)c1cccc(C)c1` stands “inactive”.
Turning to `CCCCOCCOCCOCc1cc2c(cc1CCC)OCO2`, the outcome was inactive.
Turning to `OB(O)O`, the compound was classed as inactive.
Regarding `CC(C)(c1ccc(O)cc1)c1ccc(O)cc1`, the result was inactive.

As a reminder, the AC50 is the midpoint of the concentration-response curve, whichever way the signal moves.
